Test results: PubChem BioAssay (EPA / NIEHS)
“And” between values parts separate entries of the source, which are not always exact repeats. Equal entries are not always repeated. More than one record can exist for a structure, and the calls need not agree. The source made the active and inactive calls. The calls were made as follows: active = hit-call score of the fitted dose curve at least 0.9, where 1 is the maximum; inactive = score below 0.9.

The molecules below were run on Intercellular Adhesion Molecule 1 (ICAM1), ICAM1 (gene 3383) (assay: BSK_hDFCGF_ICAM1: BioMAP Diversity Plus: hDFCGF Assay for Intercellular Adhesion Molecule 1 (ICAM1) Biomarker Activity (AID 2284287)). Conditions: primary human foreskin fibroblasts.
Procedure: BSK_hDFCGF is a cell-based, multiplexed-readout assay that uses foreskin fibroblast, a human skin primary cell, with measurements taken at 24 hours after chemical dosing in a 96-well plate.BSK_hDFCGF_ICAM1 is an assay component measured in the BSK_hDFCGF assay. It measures ICAM-1 antibody related to regulation of gene expression using ELISA technology.Data from the assay component BSK_hDFCGF_ICAM1 was analyzed at the endpoint, BSK_hDFCGF_ICAM1, in the positive analysis fitting direction relative to DMSO as the negative control and baseline of activity. Using a type of binding reporter, gain or loss-of-signal activity can be used to understand protein changes. To generalize the intended target to other relatable targets, this assay endpoint is annotated to the 'cell adhesion molecules' intended target family, where the subfamily is 'Immunoglobulin CAM'.
The levels of cell surface (or secreted, indicated by the prefix "s") biomarker endpoints were measured by ELISA. Overt cytotoxicity to cells in confluent adherent cultures (all systems other than the BT system) was assessed by measuring total protein levels using sulforhodamine B (SRB) staining in parallel cultures at the time of biomarker measurements, indicated as SRB endpoints. For proliferation assays for adherent cell types, individual cell types are cultured at sub-confluence and relative cell numbers quantified by SRB staining at time points optimized for each system (48 h: 3C and CASM3C systems; 72 h: BT and HDF3CGF systems; 96 h: SAg system). SRB was performed by staining cells with 0.1% SRB after fixation with 10% TCA and reading wells at 560 nm.Viability and proliferation of PBMC (T cells) was quantified by Alamar Blue reduction for the SAg and BT systems. For PBMC viability (referred to as PBMC Cytotoxicity within the assay endpoint names), cells were plated (75,000/well in a 96-well plate) and then chemical samples added for 1 h before addition of activators, SEB and TSST-1 (20 ng/mL final concentration each). Cells were incubated for 90 h. Then, Alamar Blue (20 uL/well) (Invitrogen, Cat DAL1100) was added for 6 h, and the plates were read with a fluorescence microplate reader at 546/580 nm (excitation/emission). For PBMC proliferation, cells were plated and activated as above but incubated for only 16 h prior to addition of Alamar Blue. Plates were read after 6 h.

Row | SMILES | AC50 | outcome
1 | N=C(N)C(F)(F)C(F)(F)C(F)(F)C(F)(F)C(F)(F)C(F)(F)C(F)(F)F | 30 µM (active) | inactive
2 | FC(F)(F)C(F)(F)C(F)(F)C(F)(F)C(F)(F)C(F)(F)C(F)(F)I | – | inactive
3 | O=C(O)C(F)(OC(F)(F)C(F)(OC(F)(F)C(F)(F)C(F)(F)F)C(F)(F)F)C(F)(F)F (stereo not given) | – | inactive
4 | CCCCCCCCC(F)(F)C(F)(F)C(F)(F)C(F)(F)C(F)(F)C(F)(F)F | – | inactive
5 | CCCCCCOC(=O)c1ccccc1O | 37.9 µM (active) and 29.9 µM (active) | –
6 | FC(F)(I)C(F)(F)C(F)(F)C(F)(F)I | 49.8 µM (active) and 46 µM (active) and 53.4 µM (active) | –
7 | OCC(F)(F)C(F)(F)C(F)(F)C(F)F | – | inactive
8 | FC(F)(Br)C(F)(F)C(F)(F)C(F)(F)C(F)(F)C(F)(F)Br | – | inactive
9 | O=C(O)C(F)(F)C(F)(F)C(F)(F)C(F)(F)C(F)(F)C(F)(F)C(F)(F)C(F)(F)C(F)(F)C(F)F | 14.5 µM (active) | inactive
10 | FC(F)(F)C(F)(F)C(F)(F)N(C(F)(F)C(F)(F)C(F)(F)F)C(F)(F)C(F)(F)C(F)(F)F | – | inactive
11 | OCC(F)(F)C(F)(F)C(F)(F)C(F)(F)C(F)(F)C(F)F | – | inactive
12 | O=C(O)C(F)(F)C(F)(F)C(F)(F)C(F)(F)F | – | inactive
13 | O=S(=O)(O)C(F)(F)C(F)(F)C(F)(F)C(F)(F)C(F)(F)C(F)(F)C(F)(F)F | – | inactive
14 | O=S(=O)(OCC(F)F)C(F)(F)F | – | inactive
15 | NC(=O)C(F)(F)C(F)(F)C(F)(F)C(F)(F)F | – | inactive
16 | O=C(O)C(F)(F)C(F)(F)C(F)F | – | inactive
17 | O=C(O)C(F)(F)C(F)(F)C(F)(F)C(F)(F)C(F)(F)C(F)(F)C(F)(F)C(F)(F)Cl | 14.1 µM (active) and 8.21 µM (active) | –
18 | O=S(=O)(OCCOC(F)(F)F)C(F)(F)F | – | inactive

Row | SMILES | AC50 | outcome
19 | OCCCC(F)(F)C(F)(F)C(F)(F)C(F)(F)C(F)(F)C(F)(F)C(F)(F)F | 18.3 µM (active) and 20.1 µM (active) | –
20 | CC(C)(C)C(=O)CC(=O)C(F)(F)C(F)(F)C(F)(F)F | – | inactive
21 | C=CC(F)(F)C(F)(F)C(F)(F)C(F)(F)C(F)(F)C(F)(F)C(F)(F)C(F)(F)C=C | – | inactive
22 | O=C(O)C=C(C(F)(F)F)C(F)(F)F | – | inactive
23 | C=CC(F)(F)C(F)(F)C(F)(F)C(F)(F)C(F)(F)C(F)(F)C(F)(F)C(F)(F)F | – | inactive
24 | O=C(Cl)C(F)(F)C(F)(F)C(F)(F)C(F)(F)C(F)(F)C(F)(F)C(F)(F)C(F)(F)F | 16.5 µM (active) and 19.9 µM (active) | inactive
25 | O=C(O)C(F)(F)C(F)(F)C(F)(F)C(F)(F)C(F)(F)C(F)(F)C(F)(F)C(F)(F)C(F)(F)C(F)(F)C(F)(F)C(F)(F)F | 8.71 µM (active) | inactive
26 | Cc1ccc(S(=O)(=O)OCC(F)(F)C(F)(F)C(F)(F)C(F)(F)C(F)(F)C(F)F)cc1 | – | inactive
27 | FC(F)(F)C(F)(F)C(F)(F)C(F)(F)C(F)(F)CCI | – | inactive
28 | C=CC(=O)OCC(F)(F)C(F)(F)C(F)(F)C(F)(F)C(F)(F)C(F)(F)C(F)(F)F | – | inactive
29 | FC(F)(F)C(F)(F)C(F)(F)C(F)(F)C(F)(F)C(F)(F)C(F)(F)C(F)(F)CCS | – | inactive
30 | CCO[Si](CCC(F)(F)C(F)(F)C(F)(F)C(F)(F)C(F)(F)C(F)(F)F)(OCC)OCC | – | inactive
31 | OCCCC(F)(F)C(F)(F)C(F)(F)F | – | inactive
32 | C=C(C)C(=O)OCCC(F)(F)C(F)(F)C(F)(F)C(F)(F)C(F)(C(F)(F)F)C(F)(F)F | – | inactive
33 | C=C(C)C(=O)OCC(F)(F)C(F)(F)C(F)(F)C(F)(F)C(F)(F)C(F)(F)C(F)(F)F | – | inactive
34 | O=C(O)C(F)(F)C(F)(F)F | – | inactive
35 | O=P(O)(O)OCCC(F)(F)C(F)(F)C(F)(F)C(F)(F)C(F)(F)C(F)(F)F | – | inactive
36 | O=C(O)C(F)(F)C(F)(F)OC(F)(F)F | – | inactive
